# Screening results from PubChem.
# dFosB activator: activators of mouse delta FosB homodimer; AID 493131; activation, % at 25 µM; P13346; 340,000 tested, 0.99% active; purified delta FosB, TAMRA-CDK5 oligo fluorescence polarization; percent of positive-control signal above neutral wells;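 active means mean activation above about 17%, with every replicate also reaching it, limit read from the data, passing the limit was not always enough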
# Yeast superoxide: caloric restriction mimetics inhibiting age-related superoxide in yeast; 330,000 tested, 0.18% active; superoxide response (% of plate mean), % at 10 µM; S. cerevisiae aged cells, superoxide DHE fluorescence; active compounds read low;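 active means superoxide response under a set limit, about three screen SD below normal, cut at about 65% in these data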;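 further: yeast aged for seven days with compound at 30 °C before DHE staining; 100% = average MFI of all compound-treated wells on the plate with controls excluded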
# UBC13 inh: human UBC13 polyubiquitination inhibition. P61088. UBC13 polyubiquitin chain formation, TR-FRET. inhibition, % at 20 µM. 330,000 tested, 0.47% active; in the data active means inhibition above about 45%, passing the limit was not always enough
# Target sequence (P61088 whole entry, looked up): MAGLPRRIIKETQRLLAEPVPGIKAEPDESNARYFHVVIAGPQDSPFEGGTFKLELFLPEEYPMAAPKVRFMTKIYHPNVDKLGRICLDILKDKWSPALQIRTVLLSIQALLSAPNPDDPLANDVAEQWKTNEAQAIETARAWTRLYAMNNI
# NR3A LBD binder: modulates the human NR3A ligand-binding domain | NR3A LBD differential scanning fluorimetry, Tm shift; 0% = protein alone, 100% = glycine-bound protein | Tm shift relative to glycine control, % at 25 µM | 340,000 tested, 2.5% active | AID 1259313;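 active means melting temperature shift of at least 10% of the positive control shift, at one fixed dose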
# NALP1 inh: inhibitors of NALP1 inflammasome in yeast; S. cerevisiae NALP1/ASC/caspase-1 growth, X-gal OD620, 72 h; inhibition, % at 10 µM; 280,000 tested, 0.61% active; in the data active means inhibition mostly above about 24%, no sharp cut-off; inactive means mostly below about 32%
# The depositor's hits bear a star; i = inactive; ? = inconclusive; . = no result given. Hits are enriched below; roughly 4.3% of the tested compounds scored in any of these assays.
SMILES,dFosB activator,Yeast superoxide,UBC13 inh,NR3A LBD binder,NALP1 inh
O=C(Cn1ncc2c([nH]c3ccccc32)c1=O)NCCc1ccc(Cl)cc1,10,87,-10,-2,19
Cc1ccccc1-c1nc(-c2ccc(Br)o2)no1,-4,97,5,2,-11
COc1ccccc1Nc1nc(-c2ccc3c(c2)NC(=O)CO3)cs1,-5,107,6,32*,-9
Cn1c(=O)n(C)c2cc(/C=N/NC(=O)c3ccc(Cl)cc3)ccc21,8,100,-7,-1,.
CCCN(Cc1nnc(-c2ccccc2Cl)o1)C(=O)c1cc(S(=O)(=O)N2CCOCC2)ccc1F,-18,100,-1,3,.
CCCCC1CC(=O)NC1(C(=O)OCC)C(=O)OCC (stereo unspecified),6,.,.,1,.
Cc1ccc(S(=O)(=O)Oc2ccc(/C=C(/NC(=O)c3ccccc3)C(=O)O)cc2)cc1,-5,104,-7,11*,29
O=C(CCC1COc2ccccc2O1)NC1CCCCC1 (stereo unspecified),-3,93,-5,1,41*
Cc1[nH]c2ccc(C(=O)NCc3ccccn3)cc2c1C,-18,101,0,0,-7
O=C1C2CCCN2C(c2ccc(F)cc2)N1c1ccc(Cl)cc1 (stereo unspecified),3,100,0,-1,14
COc1ccc(NC(=O)c2cc(-c3ccccc3Cl)on2)cc1OC,-7,106,8,-12,9
NC(=S)NN=C1c2cc(OCCN3CCOCC3)ccc2-c2ccc(OCCN3CCOCC3)cc21,39*,101,35,-2,12
CC1CN(C(=O)c2ccc(NS(=O)(=O)c3ccc(C(C)(C)C)cc3)cc2)CC(C)O1 (stereo unspecified),-15,.,1,1,7
Cc1cccc2c1CC(C)(C)N=C2C1=C(O)CCCC1=O,-6,106,-1,14*,13
COc1ccc(C(=O)NCC2CCCO2)cc1 (stereo unspecified),2,90,-5,12*,22
Cc1ccc(S(=O)(=O)NCCc2c[nH]c3ccccc23)cc1,-3,95,13,23*,-27
COC(=O)c1ccc(NC(=O)Nc2ccc3c(c2)OCO3)cc1,5,101,3,24*,3
Cc1ccc(NC(=O)c2oc3ccccc3c2NC(=O)c2ccc3c(c2)OCO3)cc1,-20,98,6,-1,31*
O=C(Nc1ccccc1)c1ccc(Nc2c([N+](=O)[O-])cc([N+](=O)[O-])c3ccccc23)cc1,1,124,-78,11*,25
O=C(COC(=O)c1ccccc1O)Nc1ccc2ccccc2c1,?,79,5,15*,.
CCCC(=O)C1=C(O)C(C(=O)OC)C(C)(C)CC1=Nc1ccncc1 (stereo unspecified),1,106,-1,-1,10
CN(CC(=O)OCC(=O)Nc1ccccc1)S(=O)(=O)c1ccc(Cl)cc1,-8,96,-4,18*,22
Cc1ccsc1/C=N/NC(=O)c1nnn(-c2nonc2N)c1-c1ccc2c(c1)OCO2,-3,92,-14,-7,22
COCC(C)NC(=O)CSc1nc2ccccc2c(=O)n1CCc1ccc(S(N)(=O)=O)cc1 (stereo unspecified),-6,111,-3,2,12
Nc1n[nH]c(N)c1N=Nc1cccc(C(F)(F)F)c1,-6,97,-8,20*,5
SMILES,dFosB activator,Yeast superoxide,UBC13 inh,NR3A LBD binder,NALP1 inh
Cc1ccc(NC(=O)Cn2cc(C=O)c3ccccc32)cc1C,20*,98,8,-1,11
C[C@@]12C(=O)N(c3cccc(F)c3)C(=O)N1[C@@H]1c3ccccc3OC[C@@H]1[C@H]2c1ccccc1,-7,85,11,-1,.
O=C(CNC(=O)c1ccccc1O)N/N=C/c1cc(Br)ccc1OC(=O)/C=C/c1ccco1,.,101,-8,13*,-16
O=C(NC(=S)Nc1cc(Cl)ccc1O)c1cccc(Br)c1,8,103,-5,18*,12
C/C=C/C(=O)Nc1cccc(C(F)(F)F)c1,-6,106,2,-1,18
CCOc1cc(/C=C2/C(=O)ON=C2C)ccc1OCc1ccccc1,.,100,-11,26*,-2
CCC(C)c1ccc(C2C3=C(Nc4nc(N)[nH]c(=O)c42)c2ccccc2C3=O)cc1 (stereo unspecified),33*,101,-38,3,5
O=C(CSc1nnc(-c2ccccn2)o1)Nc1ccccc1Cl,-1,105,0,-1,12
Cc1ccc(/C=N/n2c(-c3ccncc3)n[nH]c2=S)cc1,3,.,.,1,-8
Cc1ccc(NC(=O)c2ccccc2OCC(=O)c2ccccc2)cc1,-5,88,-5,10*,-2
Cc1ccc(Cl)cc1N1CCN(Cc2cc(=O)n3ccsc3n2)CC1,-9,100,1,1,-1
Cc1ccc([N+](=O)[O-])cc1NC(=O)c1c(-c2ccccc2)noc1C,-2,100,4,13*,-8
O=C(Cn1c(=O)oc2ccccc21)Nc1ccc(Br)cc1,1,87,7,-5,11
